Measurements: ChEMBL document CHEMBL3988442, “University of Dundee, Small-Polar-MMV Screening Library” (2021)
About 13,000 (27%) of roughly 48,000 compounds showed an effect of 50% or more. Some of the results follow.

Tested on: Wolbachia pipientis
Test: Anti-Wolbachia Cell-Based Screen
Format: functional
Design: scale not given: in the data most compounds retested in dose-response had high values
Conditions: 5 µM

Row | Compound | Percent Effect [%]
1 | Cn1ncc2c(=O)[nH]c(CN3CCCC3CCc3ccccc3)nc21 (centres undefined) | 94.92
2 | CS(=O)(=O)N1CCCCCC1c1cc(-c2ccc(F)cc2)no1 (centres undefined) | 132.6
3 | Cc1cc(CN[C@@H](C)C(N)=O)c(C)s1 | 8.124
4 | CN1CCO[C@@H]2CN(C(=O)COc3cccc(Cl)c3)C[C@@H]2C1.O=C(O)C(F)(F)F | -8.699
5 | CCc1noc(CNc2ccc(C(=O)N3CCCC3)cc2C)n1 | 101.8
6 | COc1ccc2c(c1)CN(C)C(=O)CCN2CC(O)C(C)(C)C (centres undefined) | 100.8
7 | CC(C)C(Sc1nnnn1-c1ccccc1)C(=O)NCc1cccnc1 (centres undefined) | -6.711
8 | O=C(C[S+]([O-])c1ccc(F)c(F)c1)NCc1cc(F)cc(F)c1 (centres undefined) | -8.156
9 | N#Cc1ccc2c(c1)CN(C(=O)c1nc[nH]n1)C2c1cnco1 (centres undefined) | -15.48
10 | COC(=O)CCN(C)C(=O)c1ccc(-c2cscn2)cc1 | -8.458
11 | COCCN1CCO[C@@H]2CN(Cc3sccc3C)C[C@@H]2C1.O=C(O)C(F)(F)F.O=C(O)C(F)(F)F | -3.44
12 | Cn1ccc(C(=O)NCc2ccc(CN3CCCCC3)cc2)cc1=O | 90.87
13 | O=C(c1cnccn1)N1C[C@@H]2CC[C@H](C1)N(C(=O)Cc1ccsc1)C2 | 0.9084
14 | FC(F)(F)C1CN(c2nc(-c3ccccc3)no2)CCO1 (centres undefined) | 1.85
15 | O=C(CCn1ccc(=O)[nH]c1=O)N1CCC(Oc2ncccc2Cl)CC1 | 8.092
16 | CC(C)c1ncncc1C(=O)N1CCN(Cc2ccccn2)CC1 | 108.4
17 | CC(NS(C)(=O)=O)C(=O)N(C)Cc1cnn(-c2ccc(F)cc2)c1 (centres undefined) | -5.663
18 | CCn1ccnc1C1CCN(Cc2cccc(Cl)c2)CC1 | 9.663
19 | OCCc1cn(CC2CCCN(Cc3nccs3)C2)nn1 (centres undefined) | -2.093
20 | CCOc1ccnc(N2CCCN(c3nc(CC)ns3)CC2)n1 | 2.862
21 | Cc1noc(C2CCN(C(=O)c3cc(Cl)c(Cl)n3C)CC2)n1 | -8.55
22 | O=C(O)C(F)(F)F.O=C(O)C(F)(F)F.c1cnc(N2CCCC3(CCN(c4ncccn4)C3)C2)nc1 (centres undefined) | 103.8
23 | O=C(O)C(F)(F)F.O=C(O)c1cc(NS(=O)(=O)c2ccc(Cl)s2)ccc1N1CCOCC1 | 94.51
24 | O=C(CCn1ccccc1=O)Nc1ccc(F)c(Cl)c1 | 4.502
25 | COC(C(=O)N1CCCN(Cc2cscn2)CC1)c1ccccc1 (centres undefined) | -16.29
26 | CCN1CCC(CNS(=O)(=O)N2CCc3ccccc3C2)C1 (centres undefined) | 5.13

Row | Compound | Percent Effect [%]
27 | Cc1cc(CN(C)C(=O)NC2CCN(S(C)(=O)=O)CC2)no1 | -12.59
28 | CC(NC(N)=O)C(=O)Nc1ccc(OCc2cccc(F)c2)c(F)c1 (centres undefined) | -7.991
29 | CC(C)c1nn(C)c(N(C)C)c1CNCc1ccnn1C | 10.31
30 | CC(NC(=O)Nc1cccnc1N1CCOCC1)c1ccccc1 (centres undefined) | -4.6
31 | CCn1c(C2CCNCC2)nn(CCCc2ccccc2)c1=O | 0.4782
32 | COc1nc(C)c(C(=O)N2CCc3[nH]nc(C4CCCC4)c3C2)s1 | -0.6209
33 | Cc1ccc(N(C)CC(O)COCc2ccccc2)c(C)c1 (centres undefined) | -35.03
34 | CCn1nc(C(C)C)cc1C(=O)NCCCOC | -18.28
35 | O=C(NCCN1CCOC1=O)c1ccc2sccc2c1 | -4.154
36 | CCCNC(=O)c1nc2c(o1)CN(C(=O)CN(C)C)C2 | 2.652
37 | CCCn1ccnc1CN1CCCC1c1ccccn1 (centres undefined) | 6.189
38 | Cc1cccc(CN2C[C@@H]3CCCO[C@@H]3[C@H](Nc3ccccn3)C2)n1 | 113.7
39 | CN(C)CCN(C)S(=O)(=O)Cc1ccc(Br)cc1 | -1.249
40 | CCc1cc(N2CCC(NC3CCOCC3)CC2)nc(N(C)C)n1 | -0.7364
41 | CC(C)C(Sc1nnnn1C1CC1)C(=O)NCc1cccnc1 (centres undefined) | 0.8079
42 | CN1CCN(Cc2cnc3n2CCN(C(=O)N2CCCC2)C3)CC1 | -14.55
43 | O=C(Cc1ccc(F)cc1)NCC(O)(c1cccs1)C1CC1 (centres undefined) | -8.989
44 | CSc1nc2cc(C)n(CC(=O)Nc3nccs3)c2c(=O)n1CC(C)C | -4.494
45 | O=C(CC1CC1)N[C@@H]1CN(C(=O)c2ccoc2)C[C@@H]2CCCO[C@@H]21 | 95.5
46 | O=C(O)C(F)(F)F.O=C(O)C(F)(F)F.O=C(O)c1cc2c(nc1N1CCOCC1)CCN(C1CCOC1)CC2 (centres undefined) | -7.215
47 | c1coc(-c2nc3c(c(NCc4n[nH]c5c4CCC5)n2)CCNCC3)c1 | -11.22
48 | O=C(CN1CCCC1Cn1cccn1)NC1CCOCC1 (centres undefined) | -8.305
49 | CCOC(=O)N1[C@@H](c2ccco2)[C@@H](C(=O)O)C[C@]12CCCCNC2=O | 122.2
50 | CC(C)n1ccnc1CN1CCCN(C(=O)c2cc(Cl)c[nH]2)CC1 | 1.928
51 | O=C(C1CCOCC1)N1CCOCC(Cc2ncccn2)C1 (centres undefined) | 97.13
52 | O=C(Cc1cccnc1)N1CCC2(CC1)CCN(C1CCOCC1)CC2.O=C(O)C(F)(F)F.O=C(O)C(F)(F)F | 1.334

Row | Compound | Percent Effect [%]
53 | O=C(c1ccc(-n2cnnc2)cc1)N1CCCC(n2ccnc2)C1 (centres undefined) | 107.8
54 | CN(C)C[C@H]1O[C@H](Cc2cc(-c3ccccn3)on2)CC[C@@H]1O | -5.695
55 | CN1CC(c2ccccc2)CC12CCN(C(=O)c1ccncc1)CC2 (centres undefined) | -13.44
56 | CS(=O)(=O)NCCCn1ccc2ccccc21 | 3.407
57 | Cc1ccc(C(=O)NCC2CCN(Cc3ccccc3C#N)C2)cn1 (centres undefined) | -20.5
58 | CNC(=O)Cc1ccc(-n2ccnc2-c2cccc(C(=O)O)c2)cc1 | -25.18
59 | O=C1CCC[C@]2(CN(S(=O)(=O)C3CCCCC3)C[C@H]2c2cccnc2)N1 | 155.7
60 | O=C(c1c[nH]nn1)N1CCN(C(c2ccccc2)C(F)(F)F)CC1 (centres undefined) | 0.659
61 | O=C(NCCN1CCOC1=O)c1cnc(-c2cccnc2)nc1 | 103
62 | CCC(NC1CCCC1)c1ccc(S(C)(=O)=O)cc1 (centres undefined) | 102.8
63 | COc1ccccc1Oc1ncccc1CNC(=O)C(C)CN (centres undefined) | 1.057
64 | Cc1cnn(CC2CCCN2C(=O)c2cc(C)nc3[nH]nc(C)c23)c1 (centres undefined) | 150.6
65 | Cc1nn(C)c(C)c1CCC(=O)N1CCc2sccc2C1 | 7.197
66 | CO[C@H]1CN(Cc2ccccc2F)[C@@H]2CCCO[C@H]12 | 2.761
67 | O=C(NC[C@H]1OC[C@@H](NCc2ccccn2)[C@@H]1O)c1ccc(F)cc1 | 4.298
68 | CN(C)S(=O)(=O)N(Cc1cscn1)c1ccccc1 | 6.938
69 | Cc1ccc(-c2noc([C@@H]3C[C@H](NC(=O)CC(C)(C)C)CN3C)n2)cc1 | -9.06
70 | CN(C(=O)CNC(=O)CC(C)(C)C)C1CCN(c2ccccn2)CC1 | 12.99
71 | CCOCC1CCN(C(=O)C(c2c(F)cccc2F)N(C)C)CC1 (centres undefined) | -13.66
72 | CNC(=O)C1CCN(Cc2nc(-c3ccc(SC)cc3)oc2C)C1 (centres undefined) | 1.342
73 | Cc1nn(C)c(C)c1CC(=O)N1CCCC(n2ccnc2C)C1 (centres undefined) | 103.8
74 | O=C(CCc1ccc(Br)cc1F)NS(=O)(=O)c1ccc2c(c1)OCCO2 | -3.282
75 | COc1c(C2CCCN2C(=O)c2cc(C3CC3)on2)c(C)nn1C (centres undefined) | -11.04
76 | Cc1cnc(-c2nc(C3CCCN(Cc4cccs4)C3)no2)cn1 (centres undefined) | 85.43
77 | CC(C)NC(=O)Cn1cc(-c2ccccc2)cn1 | 1.398
78 | CCOCCNc1nc(-c2ccncc2)nc2c1CCNCC2 | 0.459

Row | Compound | Percent Effect [%]
79 | Cc1nc(C2CCCN(C(=O)CN3CCCC3=O)C2)sc1C (centres undefined) | -7.822
80 | CCc1cnc(N2CC[C@@H]3CN(C(C)=O)CCO[C@@H]3C2)nc1 | 6.886
81 | Cc1nc(-c2cccc(N3CCC(N4CCCC(C#N)C4)CC3)c2)cs1 (centres undefined) | 9.753
82 | CCOCCn1nc(C)cc1C(=O)N(C)Cc1cccc2ncccc12 | 6.003
83 | CCN1C[C@H]2CCN(C(=O)C3CCCO3)CC[C@H]2S1(=O)=O (some centres undefined) | -2.394
84 | COCCOc1ncccc1C(=O)N1CCCC1Cn1cc(C)cn1 (centres undefined) | 71.82
85 | CCNC(=O)NC(=O)CN1CCC(c2c[nH]c3ccc(OC)cc23)CC1 | -12.44
86 | Cc1n[nH]c(C)c1-c1nccnc1CC1CCNC1 (centres undefined) | 100.9
87 | Cc1ccc(NC(=O)N2CC[C@@H](O)C2)c(-c2nc(C3CC3)no2)c1 | 101.9
88 | O=C(CC1CC1)N1Cc2nccn2CC(CN2CCCC2)C1 (centres undefined) | -4.92
89 | CC(=O)N[C@H]1C[C@@H](c2nc(-c3ccc4c(c3)OCO4)no2)N(C)C1 | -4.728
90 | Cc1cc(=O)[nH]c(NC2CCN(S(=O)(=O)c3ccccc3)CC2)n1 | 124.4
91 | CN(C)S(=O)(=O)N1CC[C@]2(O)CCN(CCCc3cccnc3)C[C@@H]2C1 | 99.63
92 | O=S(=O)(CCCN1CCOC(Cn2cccn2)C1)c1ccccc1 (centres undefined) | 7.752
93 | CCC(OC)C(=O)NCC1CCN(c2cnn(C)c(=O)c2)CC1 (centres undefined) | -16.23
94 | Cc1cccc(NC(=O)N2CCN(Cc3nnc(C(C)C)o3)CC2)c1 | -19.75
95 | CNC(=O)[C@H]1C[C@H]2OCC[C@H]2N(Cc2cccc3ccccc23)C1.O=C(O)C(F)(F)F | 25.43
96 | COc1cccc(OCC(=O)NS(=O)(=O)c2cc(F)ccc2F)c1 | -14.39
97 | CN1CC(Nc2nc3c(cnn3-c3ccccc3)c(=O)[nH]2)CCC1=O (centres undefined) | 9.222
98 | COCc1cccc(NC(C)C(=O)N(C)Cc2cccc(F)c2)c1 (centres undefined) | -0.4154
99 | Cc1csc(N2CCN(Cc3cnc(C)s3)CC2C)n1 (centres undefined) | -7.074
100 | COc1ccc(OCCN(C)S(=O)(=O)N2CCOCC2)cc1 | -3.974
101 | CCN(Cc1cccs1)S(=O)(=O)N(C)C(C)C | 15.86
102 | CC(C)(C)c1nc(CN2CCOC(Cn3cncn3)C2)cs1 (centres undefined) | 103.7
103 | COCc1nc(N2CC[C@H](N(C)C)C2)c2cnn(C)c2n1 | 102.3
104 | COC(=O)N1CCC(Oc2ccc(C(=O)NCCN(C)C)cc2Cl)CC1 | 19.93
